# PABP1 MLLE inh: inhibitors of PABP1 MLLE–PAM2 peptide binding, primary screen, biochemical, fluorescence polarization, FITC-PAM2, GST-MLLE; inhibition, % at 20 µM; 360,000 tested, 0.36% active; in the data active = inhibition above about 35%, passing the limit was not always enough;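 note: plate controls were DMSO wells with GST-MLLE for no effect and wells lacking GST-MLLE protein for full effect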
# Target sequence (P11940 whole entry, looked up): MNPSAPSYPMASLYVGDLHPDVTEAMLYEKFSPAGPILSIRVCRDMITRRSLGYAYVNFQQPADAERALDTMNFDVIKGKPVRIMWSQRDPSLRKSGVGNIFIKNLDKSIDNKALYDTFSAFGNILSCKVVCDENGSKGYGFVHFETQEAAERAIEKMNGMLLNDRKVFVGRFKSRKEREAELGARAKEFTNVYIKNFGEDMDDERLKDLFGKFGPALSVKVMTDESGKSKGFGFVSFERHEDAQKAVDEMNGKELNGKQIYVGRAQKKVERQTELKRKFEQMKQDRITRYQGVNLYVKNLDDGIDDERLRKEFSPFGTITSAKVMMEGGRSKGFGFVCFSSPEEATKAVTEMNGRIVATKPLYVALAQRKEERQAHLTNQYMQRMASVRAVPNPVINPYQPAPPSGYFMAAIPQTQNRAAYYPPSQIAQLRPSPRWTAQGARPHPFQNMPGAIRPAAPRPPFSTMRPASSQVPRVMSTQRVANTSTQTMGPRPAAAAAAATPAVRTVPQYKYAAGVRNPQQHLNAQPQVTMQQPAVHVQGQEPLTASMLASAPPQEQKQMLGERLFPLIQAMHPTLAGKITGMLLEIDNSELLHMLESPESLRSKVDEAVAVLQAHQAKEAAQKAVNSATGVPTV
# PERK inhibitor: block of dimerizer-induced PERK translation repression, primary screen, PERK inhibitor project, CHO PERK-DD cells, SEAP luminescence, HTS. Eukaryotic translation initiation factor 2-alpha kinase 3 (Homo sapiens), Q9NZJ5. CHO PERK-DD fusion, SEAP luminescence translation reporter. inhibition, % at 5.6 µM. 220,000 tested, 0.17% active. AID 1416, 2008;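 active = inhibition above the mean inhibition of all tested compounds plus 3 SD, set separately per screening campaign, cut at about 2.9% in these data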;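 note: PERK kinase domain activated by AP20187 dimerizer at 100 nM; 0% = DMSO with dimerizer and 100% = rapamycin at 8.4 µM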
# eIF4H inh: human eIF4H binding inhibitors, primary screen, translation initiation inhibitor project, biochemical, uHTS, fluorescence polarization | eIF4H fluorescence polarization binding assay | inhibition, % at 35 µM | 290,000 tested, 0.94% active | AID 2012, 2009 | Eukaryotic translation initiation factor 4H (Homo sapiens), Q15056;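 note: calls also rest on retests at 20 µM and on dose response follow-up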
# eIF4E 4G PPI: eIF4E–eIF4G protein interaction inhibitors, primary screen, biochemical, uHTS, TR-FRET, eIF4GI fragment. TR-FRET eIF4E-eIF4GI(517-606) binding, 2 h. inhibition, % at 21.7 µM. 220,000 tested, 0.37% active. AID 782, 2007;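 active = inhibition above about 30%, limit read from the data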;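 note: 0% = full FRET control wells and 100% = background wells lacking eIF4GI fragment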
# PABP polyA inh: PABP poly(A) RNA binding inhibitors, primary screen, biochemical, fluorescence polarization, uHTS; calls only at 35 µM; 290,000 tested, 1% active;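 note: calls also rest on retests at 20 µM and on dose response follow-up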
# * marks the source's active call; other numbers are inactive results; i = inactive; ? = inconclusive; nt = no result given; + = active, no number; [ ] = dose if it differs, or a comment. Sampled rows, rich in hits. Any-hit rate of the full collection: about 1.6%. Unless noted, the rule behind the calls is not given here.
SMILES,PABP1 MLLE inh,PERK inhibitor,eIF4H inh,eIF4E 4G PPI,PABP polyA inh
CCSc1nc(C(F)(F)F)cc(=O)n1-c1ccccc1,-22,1,2,2,i
CC1C2(C)OCC(C#N)(C(=N)O2)C1(C#N)C#N (centres undefined),nt,0,63*,4,+
O=C(COC(=O)c1cncc(Br)c1)NCc1ccco1,7,0,97*,-7,+
O=C(CCCN1C(=O)c2ccccc2C1=O)Nc1nnc(C2CC2)s1,-28,0,+,3,+
CCOC(=O)c1nnn(-c2nonc2N)c1COc1ccc(F)cc1,5,-1,-2,6,i
CC(C)n1c(=S)[nH]c2scc(-c3cccs3)c2c1=O,3,0,50,42*,?
O=C(NC1CCCCCCC1)C1CCN(S(=O)(=O)N2CCCC2)CC1,5,0,-8,58*,i
CCCCN(C(=O)c1ccc(Cl)c(S(=O)(=O)N2CCOCC2)c1)c1c(N)n(CCC)c(=O)[nH]c1=O,0,-1,-10,-7,i
COc1cc(-c2nnc(-c3cc(OC)c(OC)c(OC)c3)o2)cc(OC)c1OC,-1,0,3,-1,i
O=C1N=c2ccccc2=C1c1sc(Nc2ccc(O)cc2)nc1O,18,1,?,37*,i
CCOc1ccccc1NC(=O)Nc1ccc(OC)nc1,48*,nt,68,nt,+
Cc1onc(-c2ccccc2Cl)c1C(=O)NCc1ccco1,-2,0,95*,4,+
Cc1ccc(C(=O)CSc2ncnc3sc4c(c23)CCCC4)cc1,8,2,0,33*,i
CCc1ccccc1N(C(C)=O)c1nc(CCl)cs1,23,0,+,0,i
CCOc1ccc(OCC(=O)OCC(=O)N2CCN(S(=O)(=O)c3ccc(C)cc3C)CC2)cc1,-7,nt,nt,nt,nt
CCCn1c(N)c(C(=S)NC(=O)C2CC2)c(=O)n(C)c1=O,41*,0,2,6,i
Cc1ccc([N+](=O)[O-])cc1NC(=S)NC(=O)c1cccnc1,41*,-1,-5,1,i
O=C(O)CCC(=O)N1N=C(c2ccco2)CC1c1ccco1 (centres undefined),-4,nt,35,nt,i
CC(Cc1c[nH]c2ccccc12)C(=O)O (centres undefined),-3,0,108,10,+
CC(NCC(=O)Nc1ccccc1C(=O)NC1CC1)c1ccco1 (centres undefined),10,nt,nt,nt,nt
COC(=O)c1cc(NC(=O)c2ccccc2)c(=O)oc1C/C=N\OCc1ccc(Cl)cc1Cl,-35,-1,72*,-10,+
NC(=S)NNC(=O)COc1ccccc1O,6,1,-1,-11,i
CCn1c2ccccc2c2nc3cc(S(=O)(=O)N4CCOCC4)ccc3nc21,31,-1,-3,48*,i
COc1ccc(NC(=O)c2cc3c(s2)CCC3)cc1S(=O)(=O)N1CCOCC1,-3,-1,100*,-8,i
O=C1c2cccc3cc([N+](=O)[O-])cc(c23)C(=O)N1CCN1CCCC1,50*,-2,81,13,i
SMILES,PABP1 MLLE inh,PERK inhibitor,eIF4H inh,eIF4E 4G PPI,PABP polyA inh
O=C(NCCCN1CCCC1=O)c1ccc(Cl)c(Cl)c1,4,1,5,-3,i
COc1ccc(C(N)=S)c(OC)c1,39*,1,-9,-1,i
CCN1CCN(CCNC(=O)c2cc(Cl)c(NC(=O)C3=C(C)OCCS3)cc2OC)CC1,-10,nt,4,nt,i
CCCCOc1ccc(C(=O)NNC(=O)C2C3C=CC(C3)C2C(=O)O)cc1 (centres undefined),3,nt,-11,nt,i
OCC[C@@H]1C[C@H](O)[C@@H](O)[C@]2(OCCc3ccccc32)O1,0,nt,-2,nt,i
C[C@H](CO)N1C[C@H](C)[C@@H](CN(C)C(=O)CN2CCOCC2)Oc2ncc(-c3cncnc3)cc2C1=O,-4,nt,nt,nt,nt
O=c1cc(CN2CCN(c3ccccc3)CC2)c2ccccc2o1,-9,nt,nt,nt,nt
Cc1ccccc1Nc1n[nH]c(=S)s1,24,nt,nt,nt,nt
O=C(CSc1nnc(-c2ccccc2)n1-c1ccccc1)c1cccs1,-33,-1,-8,-67,i
CC(=O)c1cc(F)ccc1OCC(=O)Nc1ccc2c(c1)OCO2,10,nt,nt,nt,nt
C=C(C)C(=O)Nc1cccc(C2=NOC3(C2)C[C@H](C(N)=O)N(C(=O)CC)C3)c1 (some centres undefined),10,nt,92*,4,i
COC(=O)C(/C=N/OCc1ccc([N+](=O)[O-])cc1)NC(=O)c1ccccc1 (centres undefined),4,-1,?,14,+
CCCCCCn1c(CN2CCN(CCO)CC2)nc2c1c(=O)n(C)c(=O)n2C,-3,0,103,9,+
O=C(Cn1nnc2ccccc2c1=O)NCC1CCC(C(=O)O)CC1 (centres undefined),-4,3.2*,-1,2,i
O=C(O)c1cccc(NC(=S)N/N=C/c2ccccc2OCc2cccc(Br)c2)c1,36,0,53*,3,i
CCN(CC)CCN(Cc1cc2cc(C)ccc2[nH]c1=O)C(=S)Nc1ccccc1,-64,0,-5,-3,i
O=C1OC(c2ccc3c(c2)OCO3)=N/C1=C\c1ccc(C(=O)O)cc1,0,nt,55*,nt,i
CCCC(=O)Nc1ccc2oc(-c3ccncc3)nc2c1,-7,1,1,-24,i
Cc1onc(-c2ccccc2)c1C(=O)N(Cc1ccccc1)C(C)C,-10,nt,3,nt,i
Cc1c(O)nc(SCC(=O)Nc2ccc3c4c(cccc24)CC3)n(-c2ccc(F)cc2)c1=O,40*,0,39,1,i
CCCCCCn1c(CN2CCC(C)CC2)nc2c1c(=O)n(C)c(=O)n2C,21,-1,2,-1,i
COc1ccc2[nH]c(C)c(C(=O)CN3CCN(C/C=C/c4ccccc4)CC3)c2c1,-1,-1,3,4,i
Cc1cc(C)n(-c2ccc(C(=O)NCC(c3ccco3)N3CCCC3)cc2)n1 (centres undefined),-1,nt,nt,nt,nt
CCCC[n+]1c(C)sc2cc(OC)ccc21,-34,-1,-4,0,+
Cc1ccc(NC(=O)COC(=O)c2ccc(Cl)nc2)cc1S(=O)(=O)N1CCCCC1,-14,nt,nt,nt,nt
O=C(O)c1ccc(-c2ccc(/C=C3\NC(=O)N(Cc4ccc(Cl)cc4)C3=O)o2)cc1,-7,1,73*,33*,+
CCOc1cc(N2CCOCC2)c(OCC)cc1NC(=O)CN1CCSC1=O,10,nt,nt,nt,nt
NS(=O)(=O)c1ccc(NCc2c(F)cccc2Cl)cc1,10,1,-10,-4,i

# Source: PubChem BioAssay
